Source: the supplement of paper PMC11732987, “Enantioselective OTUD7B fragment discovery through chemoproteomics screening and high-throughput optimisation” (Communications Chemistry, 2025)

Assays:
Experiment in all cases: log2 ratio of Biotin-Ahx-Ub-VS probe labelling (fragment/DMSO); higher = less target engagement (more negative = stronger competition), active = hit call of the paper (q ≤ 0.05, log2 ratio ≤ -1)
Settings in all cases: compound concentration: 200 uM; treatment time: 3 h
ALG13 = target: T1, ALG13 (UniProt Q9NP73)
T1 sequence (whole entry): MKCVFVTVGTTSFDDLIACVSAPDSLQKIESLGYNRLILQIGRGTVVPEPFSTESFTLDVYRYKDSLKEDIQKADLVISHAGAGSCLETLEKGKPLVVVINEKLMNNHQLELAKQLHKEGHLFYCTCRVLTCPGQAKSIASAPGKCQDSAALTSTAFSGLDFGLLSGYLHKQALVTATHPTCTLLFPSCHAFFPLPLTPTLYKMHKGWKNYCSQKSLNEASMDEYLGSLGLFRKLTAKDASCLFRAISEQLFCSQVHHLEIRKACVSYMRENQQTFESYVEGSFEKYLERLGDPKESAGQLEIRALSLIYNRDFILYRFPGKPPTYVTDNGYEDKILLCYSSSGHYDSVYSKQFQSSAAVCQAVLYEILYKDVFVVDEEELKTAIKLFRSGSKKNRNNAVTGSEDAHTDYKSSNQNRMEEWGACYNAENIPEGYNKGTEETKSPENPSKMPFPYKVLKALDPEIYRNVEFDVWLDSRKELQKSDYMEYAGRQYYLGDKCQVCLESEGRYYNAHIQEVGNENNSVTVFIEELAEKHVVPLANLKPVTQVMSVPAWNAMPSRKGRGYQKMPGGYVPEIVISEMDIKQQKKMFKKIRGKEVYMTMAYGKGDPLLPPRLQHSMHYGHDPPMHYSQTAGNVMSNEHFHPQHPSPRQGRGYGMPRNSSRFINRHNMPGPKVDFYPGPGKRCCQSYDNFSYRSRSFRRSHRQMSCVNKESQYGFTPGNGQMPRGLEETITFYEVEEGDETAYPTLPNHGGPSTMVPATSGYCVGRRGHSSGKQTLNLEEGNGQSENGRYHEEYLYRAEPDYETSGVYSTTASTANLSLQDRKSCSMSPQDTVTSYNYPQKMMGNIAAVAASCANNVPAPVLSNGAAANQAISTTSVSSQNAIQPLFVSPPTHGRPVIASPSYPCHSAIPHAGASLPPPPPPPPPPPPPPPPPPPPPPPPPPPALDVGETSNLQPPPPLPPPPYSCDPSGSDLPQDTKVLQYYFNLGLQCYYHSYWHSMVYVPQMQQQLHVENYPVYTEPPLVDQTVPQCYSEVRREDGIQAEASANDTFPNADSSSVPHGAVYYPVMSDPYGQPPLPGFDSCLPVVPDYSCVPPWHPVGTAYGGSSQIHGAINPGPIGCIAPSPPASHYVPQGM
How it was run: (§1)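 HEK293T lysate (495 µg per sample, in Tris/CHAPS/IGEPAL buffer with protease inhibitors) was exposed in triplicate for 3 h to fragment at 200 µM or to vehicle, then to Biotin-Ahx-Ub-VS at 0.5 µM final for 1 h. Labelled DUBs were enriched on NeutrAvidin, digested with LysC and trypsin, and analysed by diaPASEF LC-MS/MS. Spectronaut label-free quantities were normalised to the global median, and values are average log2 ratios of fragment over vehicle from an unpaired t-test. Only proteins with ≥2 unique peptides were used.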

ATXN3 = ATXN3 (UniProt P54252)
ATXN3, sequence (P54252 whole entry): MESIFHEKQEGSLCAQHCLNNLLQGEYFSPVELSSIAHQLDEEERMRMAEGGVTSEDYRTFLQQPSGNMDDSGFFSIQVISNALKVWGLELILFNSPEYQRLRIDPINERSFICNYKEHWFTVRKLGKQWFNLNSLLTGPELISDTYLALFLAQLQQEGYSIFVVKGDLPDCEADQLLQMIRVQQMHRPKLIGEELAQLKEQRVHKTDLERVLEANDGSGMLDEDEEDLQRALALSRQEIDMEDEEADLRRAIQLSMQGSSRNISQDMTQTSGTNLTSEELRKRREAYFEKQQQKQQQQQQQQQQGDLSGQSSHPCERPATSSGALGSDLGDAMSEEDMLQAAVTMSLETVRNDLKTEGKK
How it was run: as §1

BAP1 = target: T2, BAP1 (UniProt Q92560)
T2 sequence (whole entry): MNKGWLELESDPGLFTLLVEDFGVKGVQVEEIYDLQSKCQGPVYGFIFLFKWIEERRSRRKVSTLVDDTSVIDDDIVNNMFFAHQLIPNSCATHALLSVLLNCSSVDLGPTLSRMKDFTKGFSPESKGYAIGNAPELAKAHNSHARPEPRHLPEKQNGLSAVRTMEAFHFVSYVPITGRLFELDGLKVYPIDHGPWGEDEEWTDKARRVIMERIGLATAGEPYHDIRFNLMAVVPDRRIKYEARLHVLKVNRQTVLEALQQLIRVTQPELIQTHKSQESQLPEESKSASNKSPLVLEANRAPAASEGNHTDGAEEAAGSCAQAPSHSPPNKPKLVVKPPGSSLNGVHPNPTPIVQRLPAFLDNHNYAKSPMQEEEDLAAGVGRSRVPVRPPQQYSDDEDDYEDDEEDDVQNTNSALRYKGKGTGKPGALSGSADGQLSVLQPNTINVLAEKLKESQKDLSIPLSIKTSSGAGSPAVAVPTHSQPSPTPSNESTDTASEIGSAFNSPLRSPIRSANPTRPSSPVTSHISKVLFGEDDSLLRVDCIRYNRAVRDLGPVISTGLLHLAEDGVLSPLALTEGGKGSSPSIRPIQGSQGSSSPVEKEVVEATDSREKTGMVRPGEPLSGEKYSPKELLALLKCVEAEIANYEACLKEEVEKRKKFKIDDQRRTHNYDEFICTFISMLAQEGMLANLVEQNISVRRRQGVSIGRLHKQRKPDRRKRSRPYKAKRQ
How it was run: as §1

EIF3F = EIF3F (UniProt O00303)
EIF3F, sequence (O00303 whole entry): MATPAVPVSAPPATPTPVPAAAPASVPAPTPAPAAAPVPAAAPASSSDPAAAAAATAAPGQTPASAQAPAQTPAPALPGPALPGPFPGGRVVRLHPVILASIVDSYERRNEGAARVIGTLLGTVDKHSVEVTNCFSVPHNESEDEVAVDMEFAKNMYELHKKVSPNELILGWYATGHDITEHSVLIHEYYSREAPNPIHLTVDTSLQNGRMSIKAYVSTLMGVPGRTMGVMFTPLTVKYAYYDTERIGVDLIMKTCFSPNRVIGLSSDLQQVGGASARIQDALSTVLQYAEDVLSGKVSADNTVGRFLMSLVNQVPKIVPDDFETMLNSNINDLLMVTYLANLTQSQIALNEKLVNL
How it was run: as §1

EIF3H = EIF3H (UniProt O15372)
EIF3H, sequence (O15372 whole entry): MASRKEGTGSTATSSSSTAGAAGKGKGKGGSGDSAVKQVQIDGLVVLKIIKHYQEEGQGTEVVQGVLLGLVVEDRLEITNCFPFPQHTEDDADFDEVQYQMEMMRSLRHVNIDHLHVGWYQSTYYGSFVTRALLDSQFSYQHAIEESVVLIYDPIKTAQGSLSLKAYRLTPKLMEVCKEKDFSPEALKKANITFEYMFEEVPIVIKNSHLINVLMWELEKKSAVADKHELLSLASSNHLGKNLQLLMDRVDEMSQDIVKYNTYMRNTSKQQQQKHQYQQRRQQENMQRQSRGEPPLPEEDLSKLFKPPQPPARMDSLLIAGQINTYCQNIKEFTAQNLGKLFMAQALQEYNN
How it was run: as §1

FAM105A = target: T3, FAM105A (UniProt Q9NUU6)
T3 sequence (whole entry): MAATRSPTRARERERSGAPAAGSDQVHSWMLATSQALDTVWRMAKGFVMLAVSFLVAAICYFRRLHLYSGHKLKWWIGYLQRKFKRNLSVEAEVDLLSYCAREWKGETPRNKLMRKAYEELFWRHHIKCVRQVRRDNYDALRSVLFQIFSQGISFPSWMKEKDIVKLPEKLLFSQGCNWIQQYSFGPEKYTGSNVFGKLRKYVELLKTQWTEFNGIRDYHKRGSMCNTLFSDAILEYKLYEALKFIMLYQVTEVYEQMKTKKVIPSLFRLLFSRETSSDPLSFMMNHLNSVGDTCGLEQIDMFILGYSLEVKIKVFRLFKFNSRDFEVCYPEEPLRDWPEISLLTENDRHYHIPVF
How it was run: as §1

OTUB1 = OTUB1 (UniProt Q96FW1)
OTUB1, sequence (Q96FW1 whole entry): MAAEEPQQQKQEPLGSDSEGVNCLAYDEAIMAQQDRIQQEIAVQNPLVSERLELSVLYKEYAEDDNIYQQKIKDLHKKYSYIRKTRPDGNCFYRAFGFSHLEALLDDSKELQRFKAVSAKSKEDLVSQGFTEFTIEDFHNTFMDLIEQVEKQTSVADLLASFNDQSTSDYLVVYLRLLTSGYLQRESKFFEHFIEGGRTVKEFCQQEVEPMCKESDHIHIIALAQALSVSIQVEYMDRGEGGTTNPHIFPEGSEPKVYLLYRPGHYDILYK
How it was run: as §1

OTUD4 = target: T4, OTUD4 (UniProt Q01804)
T4 sequence (whole entry): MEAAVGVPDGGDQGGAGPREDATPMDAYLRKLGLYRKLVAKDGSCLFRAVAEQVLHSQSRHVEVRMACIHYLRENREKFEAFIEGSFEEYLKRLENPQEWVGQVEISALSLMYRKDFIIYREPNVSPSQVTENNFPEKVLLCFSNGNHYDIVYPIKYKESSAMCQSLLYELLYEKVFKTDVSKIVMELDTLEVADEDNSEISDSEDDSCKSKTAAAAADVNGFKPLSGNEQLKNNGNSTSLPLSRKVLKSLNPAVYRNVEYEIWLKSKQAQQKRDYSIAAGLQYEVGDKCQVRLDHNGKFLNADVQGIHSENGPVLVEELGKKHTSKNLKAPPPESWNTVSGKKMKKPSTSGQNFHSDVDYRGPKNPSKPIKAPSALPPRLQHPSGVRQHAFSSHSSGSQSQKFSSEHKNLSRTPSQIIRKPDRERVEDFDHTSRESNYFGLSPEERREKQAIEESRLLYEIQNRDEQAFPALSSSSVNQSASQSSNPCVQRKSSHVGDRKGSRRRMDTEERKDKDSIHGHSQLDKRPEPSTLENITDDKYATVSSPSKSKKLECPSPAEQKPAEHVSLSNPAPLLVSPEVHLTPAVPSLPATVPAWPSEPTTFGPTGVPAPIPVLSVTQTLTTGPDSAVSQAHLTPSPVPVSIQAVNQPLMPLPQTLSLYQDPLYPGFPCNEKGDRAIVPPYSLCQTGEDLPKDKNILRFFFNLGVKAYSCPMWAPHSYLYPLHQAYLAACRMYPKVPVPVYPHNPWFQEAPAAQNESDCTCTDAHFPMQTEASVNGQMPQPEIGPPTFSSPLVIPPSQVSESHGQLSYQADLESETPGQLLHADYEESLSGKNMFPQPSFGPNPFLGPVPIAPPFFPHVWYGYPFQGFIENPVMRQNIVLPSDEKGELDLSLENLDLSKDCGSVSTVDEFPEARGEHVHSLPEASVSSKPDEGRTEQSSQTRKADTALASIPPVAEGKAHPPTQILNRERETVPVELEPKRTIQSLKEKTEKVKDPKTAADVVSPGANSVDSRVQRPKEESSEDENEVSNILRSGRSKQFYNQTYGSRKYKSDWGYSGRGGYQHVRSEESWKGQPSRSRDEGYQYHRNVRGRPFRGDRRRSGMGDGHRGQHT
How it was run: as §1

OTUD5 = target: T5, OTUD5 (UniProt Q96G74)
T5 sequence (whole entry): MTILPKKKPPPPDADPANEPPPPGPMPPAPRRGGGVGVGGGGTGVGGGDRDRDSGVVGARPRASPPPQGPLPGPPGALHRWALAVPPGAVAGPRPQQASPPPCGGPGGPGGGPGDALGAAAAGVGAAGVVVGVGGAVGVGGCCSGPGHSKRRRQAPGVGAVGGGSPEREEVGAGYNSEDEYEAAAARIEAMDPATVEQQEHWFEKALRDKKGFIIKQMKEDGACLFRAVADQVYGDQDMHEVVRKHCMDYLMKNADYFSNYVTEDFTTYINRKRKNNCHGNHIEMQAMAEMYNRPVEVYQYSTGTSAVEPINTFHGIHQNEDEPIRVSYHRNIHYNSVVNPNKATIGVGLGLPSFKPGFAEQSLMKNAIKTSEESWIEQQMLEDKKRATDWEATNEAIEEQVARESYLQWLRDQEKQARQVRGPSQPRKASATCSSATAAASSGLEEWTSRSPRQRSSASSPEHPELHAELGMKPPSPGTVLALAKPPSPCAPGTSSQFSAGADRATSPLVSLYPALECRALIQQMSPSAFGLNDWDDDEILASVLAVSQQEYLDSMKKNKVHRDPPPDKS
How it was run: as §1

Measured: log2 ratio of Biotin-Ahx-Ub-VS probe labelling

O=C(CCl)N1CCOCC1C1CC1 (centres undefined)
inactive: ATXN3 -0.209 | BAP1 -0.299 | EIF3F -0.527 | EIF3H 0.16 | FAM105A 0.635 | OTUB1 -0.181 | OTUD4 -0.865 | OTUD5 -0.313
active: ALG13 -1.36
